{
  "source": "PubChem BioAssay (NCI)",
  "note": "The panel holds about 83,000 compounds, 20% with a hit somewhere; the sample as a whole holds those more often.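 Compound tested at a single concentration for 48 hours in 96-well plates; a percent growth value below 10 was scored as active.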 A number with no mark means an inactive call. Active and inactive are the calls of the source.",
  "data": [
    {"test_system": "MDA-MB-468 breast", "assay": "NCI-60 one-dose screen, 48 h (100 = growth as untreated, 0 = no growth, -100 = all killed)", "conditions": "10 µM unless noted", "values": [
      {"smiles": "O=C1C(Cl)=C(Oc2ccccc2)C(=O)c2ccccc21", "growth": "13%"},
      {"smiles": "CCCCCc1nc2c(c3c1CCCC3)CCCC2", "growth": "75.5%"},
      {"smiles": "N#CC(C#N)N=Nc1cc(Cl)ccc1Cl", "growth": "120%"},
      {"smiles": "Cc1nn(-c2ccc(Cl)cc2)c2nc3c(nc12)C(=O)C(=O)c1ccccc1-3", "growth": "65.3%"},
      {"smiles": "CN(C)CCCn1c2c(c3cnccc3c1=O)C(=O)c1ccccc1-2", "growth": "-1.59% (active)"},
      {"smiles": "COc1ccc(-c2cn3c(C(=O)Nc4ccccc4Cl)c(-c4ccccc4)c4c3n2CCCC4)cc1", "growth": "84.1%"},
      {"smiles": "COc1cc(C2CC(c3cccc(Nc4ccnc5cc(Cl)ccc45)c3)=NN2C=O)cc(OC)c1OC", "note": "(stereo not given)", "growth": "-37.1% (active)"},
      {"smiles": "Cc1cc2nc3cc(C)c(N)cc3[n+](-c3ccccc3)c2cc1N", "growth": "2.5% (active)"},
      {"smiles": "O=C(Nc1ccccc1C(=O)N/N=C(\\c1ccccc1)c1ccccn1)c1ccccc1", "growth": "-19.4% (active)"},
      {"smiles": "COc1ccc(C(=O)C[C@]2(O)C(=O)Nc3c(Cl)ccc(Cl)c32)cc1", "growth": "-7.27% (active)"},
      {"smiles": "COc1ccc(/C=C/c2cccc[n+]2C)cc1", "growth": "73.8%"},
      {"smiles": "CCN1C(=O)N(CC)C2C1NN=c1s/c(=C3\\C(=O)N(CC(C)C)c4ccccc43)c(=O)n12", "note": "(stereo not given)", "growth": "6% (active)"},
      {"smiles": "O=C(Nn1c(NCC(=O)N2c3ccccc3Sc3ccccc32)nnc1-c1ccc(O)cc1)c1ccccc1", "growth": "104%"},
      {"smiles": "COc1cc(N2C(=O)[C@H](O)C2c2ccc(SC)cc2)cc(OC)c1OC", "note": "(stereo not given in full)", "growth": "3.3% (active)"},
      {"smiles": "COc1ccc(COc2ccc(/C=C3\\C(=O)Nc4ccccc43)cc2OC)cc1", "growth": "100%"},
      {"smiles": "COc1ccc(OC)c(/C=C2\\COc3ccc(O)cc3C2=O)c1", "growth": "82.7%"},
      {"smiles": "Fc1ccc(-c2cc3nc(C(Cl)Cl)nc(-c4ccccc4)n3n2)cc1", "growth": "-59.1% (active)"},
      {"smiles": "CCN(CC)CCN1C(=O)c2c(c(C)c3c(oc4ccc(OC)cc43)c2C)C1=O", "growth": "101%"},
      {"smiles": "Cn1c(C(N)=O)cc2c1-c1nc(NC3CCCCC3)ncc1CCC2", "growth": "93.7%"},
      {"smiles": "O=C1/C(=C/c2ccc([N+](=O)[O-])o2)Oc2ccccc21", "growth": "-50.9% (active)"},
      {"smiles": "CCOC(=O)c1c(C)n(-c2ccc(Cl)cc2)c2ccc(OC(=O)/C=C/c3ccccc3)cc12", "growth": "22.9%"},
      {"smiles": "O=C(CCCSc1nc(-c2ccccc2)cc(-c2ccc(Cl)cc2)n1)NO", "growth": "-43.9% (active)"},
      {"smiles": "Nc1ccc(-c2nc3ccc4[nH]ncc4c3c3c2CCCC3)cc1F", "growth": "7.24% (active)"},
      {"smiles": "COc1ccc(Br)cc1NC(=O)Nc1cccc2c1ccn2Cc1ccnc(N)c1", "growth": "-14.4% (active)"},
      {"smiles": "CCNC(=O)Oc1ccc(/C(=C(/C)Cc2ccc(OC)cc2)c2ccc(OCCN(CC)CC)cc2)cc1", "growth": "46.6%"},
      {"smiles": "COc1cc(O)c2c(=O)c3c(CC=C(C)C)cc(OC)c(O)c3oc2c1", "growth": "64.6%"},
      {"smiles": "O=S(=O)(NCCCNc1nccc(-c2c(-c3ccccc3)nc3occn23)n1)c1ccc(Cl)cc1", "growth": "67.1%"},
      {"smiles": "C#CCOc1cccc(-c2ncnc3cc(NC(=O)CCl)ccc23)c1", "growth": "-57.3% (active)"},
      {"smiles": "O=c1[nH]ccc2nc(N3CCC(O)CC3)nc(Nc3ccc(N4CCOCC4)cc3)c12", "growth": "159%"},
      {"smiles": "Cc1nn(-c2ccccc2)c2nc(C)n(-c3ccc(Br)cc3)c(=O)c12", "growth": "-5.99% (active)"},
      {"smiles": "CN(C)CCCn1c2c(c3ccncc3c1=O)C(=O)c1ccccc1-2", "growth": "-16% (active)"},
      {"smiles": "CN1CCN(c2ccc3nc4c(nc3c2C(F)(F)F)C(=O)c2ncccc2C4=O)CC1", "growth": "-62.4% (active)"},
      {"smiles": "O=CNc1c(Cl)cc2c(c1Cl)Cc1cc([N+](=O)[O-])ccc1-2", "growth": "-3.02% (active)"},
      {"smiles": "C=CC1=C(C)C2=NC1=CC1=NC(=CC3=C(C)C4=C(O)C(C(=O)O)C(=C5NC(=C2)C(C)C5CCC(=O)O)C4=N3)C(CC)=C1C", "note": "(stereo not given)", "growth": "115%"},
      {"smiles": "Oc1c(Cl)cc(Cl)c2ccc(Cn3cc(-c4cc(F)cc(F)c4)nn3)nc12", "growth": "38.2%"},
      {"smiles": "C=C(C)[C@@H]1CC[C@]2(C(=O)N3CCN(C)CC3)CC[C@]3(C)[C@H](CC[C@@H]4[C@@]5(C)CC[C@H](OCCC#N)C(C)(C)[C@@H]5CC[C@]43C)[C@@H]12", "growth": "69.4%"},
      {"smiles": "CCOC(=O)c1cc(C(=O)c2cc(OC)c(OC)c(OC)c2)n2c1ccc1ccccc12", "growth": "1.54% (active)"},
      {"smiles": "COc1cc2c(O)n(CCCn3ccnc3)c3c4cnc5cccc(c(=O)c3c2cc1OC)c54", "growth": "4.34% (active)"},
      {"smiles": "CNC(=O)c1cc(-c2ccc(NC(=O)Nc3ccc(N4CCOCC4)c(C(F)(F)F)c3)cc2)nc2cccnc12", "growth": "29%"},
      {"smiles": "Fc1ccc(COc2ccc(Nc3ncnc4sc5c(c34)CCCC5)cc2)cc1", "growth": "93.9%"}
    ]}
  ]
}
